Measurements published in PubChem BioAssay AID1159580 (chemical genetic matrix, 2015).
“And” between values parts separate entries of the source, which are not always exact repeats. Identical values can stand only once. In all, about 5,500 compounds went through this assay and about 2,000 (36%) were called active. Roughly 18% stayed inconclusive and do not appear here. Cut-off read from the data, not from the text of the source: active = normalized growth mostly below about 0.91 (no sharp cut-off); inconclusive = no clear call, values can overlap the other calls; inactive = mostly above about 0.92. The list shows a part of the results.

Experiment: chemical genetic growth profiling, strain panel (AID 1159580);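 note: tested at 20 µM; growth read once vehicle control cultures reached saturation at 30 °C; 1 = growth at the plate median or of vehicle wells; lower values mean less growth of the strain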
Details: S. cerevisiae deletion strains, growth OD
[1] = locus YGR229C, strain SMI1, hits give low values
[2] = locus YJR075W, strain HOC1, hits give low values

Measured: normalized growth

N[C@@H]1[C@@H](O)[C@H](O)[C@@H](CO)O[C@H]1O
inactive: locus YAL021C, strain ccr4, hits give low values 1.03 | locus YAL026C, strain drs2, hits give low values 1.01 | locus YAL030W, strain snc1, hits give low values 1.02 | locus YBL061C, strain skt5, hits give low values 1.03 | locus YBR009C, strain hhf1, hits give low values 1.02 | locus YBR021W, strain FUR4, hits give low values 1.01 | locus YBR023C, strain chs3, hits give low values 1.02 | locus YBR171W, strain sec66, hits give low values 1.04 | locus YBR229C, strain ROT2, hits give low values 1.01 | locus YBR231C, strain swc5, hits give low values 1.02 | locus YBR279W, strain paf1, hits give low values 1.03 | locus YCL011C, strain gbp2, hits give low values 1.02 | locus YCL016C, strain dcc1, hits give low values 1.02 | locus YCL029C, strain bik1, hits give low values 0.998 | locus YCL061C, strain MRC1, hits give low values 1.03 | locus YCL069W, strain vba3, hits give low values 1.02 | locus YCR088W, strain abp1, hits give low values 1.02 | locus YDL005C, strain med2, hits give low values 1.02 | locus YDL035C, strain GPR1, hits give low values 1 | locus YDL040C, strain nat1, hits give low values 1.01 | locus YDL074C, strain BRE1, hits give low values 1 | locus YDL101C, strain DUN1, hits give low values 1.01 | locus YDL185W, strain tfp1, hits give low values 1.01 | locus YDL192W, strain arf1, hits give low values 1.02 | locus YDR001C, strain nth1, hits give low values 1.02 | locus YDR069C, strain doa4, hits give low values 1.02 | locus YDR101C, strain arx1, hits give low values 0.975 | locus YDR137W, strain rgp1, hits give low values 1.03 | locus YDR150W, strain NUM1, hits give low values 1 | locus YDR159W, strain sac3, hits give low values 1.03 | locus YDR162C, strain NBP2, hits give low values 1 | locus YDR195W, strain ref2 1.04 | locus YDR297W, strain sur2, hits give low values 1.01 | locus YDR318W, strain mcm21, hits give low values 1 | locus YDR334W, strain swr1, hits give low values 1.02 | locus YDR335W, strain msn5, hits give low values 1.03 | locus YDR388W, hits give low values 1 | locus YDR392W, strain spt3, hits give low values 1 | locus YDR502C, strain sam2, hits give low values 1.01 | locus YEL003W, strain gim4, hits give low values 1.02 | locus YEL037C, strain rad23, hits give low values 1.02 | locus YEL061C, strain CIN8 (second series), hits give low values 1.02 | locus YEL061C, strain CIN8, hits give low values 1.02 | locus YER015W, strain faa2, hits give low values 1.03 | locus YER016W, strain bim1, hits give low values 1.01 | locus YER110C, hits give low values 1 | locus YER111C, strain swi4, hits give low values 1.03 | locus YER155C, strain BEM2 (second series), hits give low values 1.05 | locus YER155C, strain BEM2, hits give low values 1 | locus YER167W, strain BCK2, hits give low values 1.01 | locus YFR010W, strain ubp6, hits give low values 1.01 | locus YGL078C, strain dbp3, hits give low values 1.01 | locus YGL086W, strain mad1, hits give low values 0.999 | locus YGL167C, strain pmr1, hits give low values 1.03 | locus YGL173C, strain kem1, hits give low values 1.03 | locus YGL227W, strain vid30, hits give low values 1.02 | locus YGL240W, strain doc1, hits give low values 1.04 | locus YGL248W, strain PDE1, hits give low values 1.01 | locus YGL253W, strain hxk2, hits give low values 1.02 | locus YGR078C, strain PAC10, hits give low values 1 | locus YGR135W, strain pre9, hits give low values 1.05 | [1] 1 | locus YGR252W, strain gcn5, hits give low values 1.01 | locus YHR013C, strain ard1, hits give low values 1.06 | locus YHR027C, strain rpn1, hits give low values 1.06 | locus YHR030C, strain SLT2, hits give low values 1 and 0.98 | locus YHR079C, strain IRE1 (second series), hits give low values 1.01 | locus YHR079C, strain IRE1, hits give low values 0.968 | locus YHR094C, strain hxt1, hits give low values 0.998 | locus YHR129C, strain ARP1, hits give low values 0.994 | locus YHR142W, strain chs7, hits give low values 1.01 | locus YHR200W, strain rpn10, hits give low values 1.01 | locus YIL066C, strain RNR3, hits give low values 1 | locus YIL073C, strain SPO22, hits give low values 1.04 | locus YIL125W, strain kgd1, hits give low values 1.01 | locus YIR030C, strain dcg1, hits give low values 1.01 | locus YJL092W, strain hpr5, hits give low values 1.03 | locus YJL095W, strain BCK1 (second series), hits give low values 1.01 | locus YJL095W, strain BCK1, hits give low values 1.01 and 0.986 | locus YJL115W, strain asf1, hits give low values 1.03 | locus YJL129C, strain trk1, hits give low values 1.04 | locus YJL134W, strain LCB3, hits give low values 1.01 | locus YJL154C, strain vps35, hits give low values 1.02 | locus YJL164C, strain tpk1, hits give low values 1.04 | locus YJL166W, strain qcr8, hits give low values 1.03 | locus YJL168C, strain set2, hits give low values 1 | locus YJL187C, strain SWE1 (second series), hits give low values 1 | locus YJL187C, strain SWE1, hits give low values 1.01 | locus YJR043C, strain POL32, hits give low values 0.992 | locus YJR066W, strain TOR1, hits give low values 0.937 | [2] 1 | locus YKL009W, strain mrt4, hits give low values 1.01 | locus YKL068W, hits give low values 1 | locus YKL085W, strain MDH1 (second series), hits give low values 1.01 | locus YKL085W, strain MDH1, hits give low values 1.01 | locus YKL160W, strain elf1, hits give low values 1.04 | locus YKR001C, strain vps1, hits give low values 0.993 | locus YKR026C, strain gcn3, hits give low values 1.02 | locus YKR091W, strain srl3, hits give low values 1.02 | locus YLL001W, strain dnm1, hits give low values 1.03 | locus YLL026W, hits give low values 1.01 | locus YLL041C, strain sdh2, hits give low values 1.01 | locus YLR027C, strain aat2, hits give low values 1.01 | locus YLR039C, strain RIC1, hits give low values 1.05 | locus YLR058C, strain SHM2, hits give low values 1.01 | locus YLR102C, strain apc9, hits give low values 1 | locus YLR113W, strain HOG1, hits give low values 0.985 | locus YLR221C, strain rsa3, hits give low values 1.03 | locus YLR258W, strain gsy2, hits give low values 1.02 | locus YLR262C, strain YPT6 (second series), hits give low values 1.06 | locus YLR262C, strain YPT6, hits give low values 1.02 | locus YLR268W, strain sec22, hits give low values 1.01 | locus YLR320W, strain mms22, hits give low values 1.05 | locus YLR330W, strain CHS5, hits give low values 1 | locus YLR342W, strain FKS1 (second series), hits give low values 1.01 | locus YLR342W, strain FKS1, hits give low values 1.02 | locus YLR357W, strain rsc2, hits give low values 1.05 | locus YLR370C, strain arc18, hits give low values 1.02 | locus YLR371W, strain rom2, hits give low values 0.991 | locus YLR384C, strain iki3, hits give low values 1.03 | locus YLR418C, strain cdc73, hits give low values 1.01 | locus YML016C, strain PPZ1, hits give low values 1 | locus YML032C, strain rad52, hits give low values 0.994 | locus YML120C, strain ndi1, hits give low values 1.03 | locus YML124C, strain tub3, hits give low values 1.01 | locus YMR058W, strain fet3, hits give low values 1.02 | locus YMR078C, strain ctf18, hits give low values 1.01 | locus YMR125W, strain sto1, hits give low values 1.04 | locus YMR129W, hits give low values 1.01 | locus YMR205C, strain PFK2, hits give low values 1.04 | locus YMR223W, strain ubp8, hits give low values 1.02 | locus YMR231W, strain pep5, hits give low values 1.02 | locus YMR307W, strain GAS1, hits give low values 1.01 | locus YNL067W, strain RPL9B, hits give low values 1.01 | locus YNL071W, strain lat1, hits give low values 1.03 | locus YNL183C, strain NPR1, hits give low values 0.962 | locus YNL209W, strain ssb2, hits give low values 1.01 | locus YNL233W, strain BNI4, hits give low values 1.01 | locus YNL248C, strain rpa49, hits give low values 1.03 | locus YNL250W, strain rad50, hits give low values 1.05 | locus YNL271C, strain bni1, hits give low values 1.02 | locus YNL298W, strain CLA4, hits give low values 1.01 | locus YNL307C, strain MCK1, hits give low values 1.01 | locus YNL322C, strain KRE1 (second series), hits give low values 1.04 | locus YNL322C, strain KRE1, hits give low values 1 | locus YNR049C, strain mso1, hits give low values 1.02 | locus YNR052C, strain pop2, hits give low values 1.01 | locus YOL006C, strain TOP1, hits give low values 1.05 | locus YOL012C, strain htz1 0.886 | locus YOL147C, strain pex11, hits give low values 1.01 | locus YOR001W, strain rrp6, hits give low values 1.04 | locus YOR061W, strain CKA2, hits give low values 1 | locus YOR069W, strain VPS5, hits give low values 1.01 | locus YOR070C, strain gyp1, hits give low values 1.03 | locus YOR080W, strain dia2, hits give low values 1.04 | locus YOR083W, strain WHI5, hits give low values 1.04 | locus YOR106W, strain vam3, hits give low values 1.06 | locus YOR136W, strain idh2, hits give low values 1.01 | locus YOR144C, strain elg1, hits give low values 1 | locus YOR184W, strain ser1, hits give low values 1.01 | locus YOR231W, strain MKK1, hits give low values 1 | locus YOR265W, strain rbl2, hits give low values 1.06 | locus YOR270C, strain vph1, hits give low values 1.08 | locus YOR290C, strain snf2, hits give low values 0.979 | locus YOR316C, strain cot1, hits give low values 1.01 | locus YPL051W, strain arl3, hits give low values 1.03 | locus YPL078C, strain atp4, hits give low values 1.03 | locus YPL106C, strain sse1, hits give low values 1.03 | locus YPL240C, strain hsp82, hits give low values 1.02 | locus YPL256C, strain CLN2, hits give low values 0.985 | locus YPR119W, strain clb2, hits give low values 1.01 | locus YPR141C, strain kar3, hits give low values 1.01 | locus YPR163C, strain tif3, hits give low values 1.01 | locus YPR167C, strain met16, hits give low values 1.01 | strain wtn01, hits give low values 1.02

OCC1O[C@H](O)C(Cl)C(O)C1O (some centres undefined)
inactive: locus YAL013W, strain DEP1, hits give low values 1.01 | locus YAL040C, strain CLN3, hits give low values 1.01 | locus YCL061C, strain MRC1 (second series), hits give low values 1.01 | locus YDR363W, strain ESC2, hits give low values 0.977 | locus YER002W, strain NOP16, hits give low values 1 | [1] 0.994 | [2] 0.984 | locus YNL128W, strain TEP1, hits give low values 1.01 | locus YNL175C, strain NOP13, hits give low values 1.02 | locus YNL197C, strain WHI3, hits give low values 0.986 | locus YNL224C, strain SQS1, hits give low values 1 | locus YOR083W, strain WHI5 (second series), hits give low values 1.02 | locus YPL055C, strain LGE1, hits give low values 0.979 | locus YPL241C, strain CIN2, hits give low values 1.01
